The record followed here is PubChem BioAssay.

“And” between values parts separate entries of the source, which are not always exact repeats. Equal entries are not always repeated. The source made the active and inactive calls. How the calls were made is not given here.

The experiment can be described thus: inhibitors of hydroxyurea-induced Chk1 phosphorylation, primary screen, imaging, HeLa, phospho-Chk1 antibody, percent positive cells (AID 1186). Particulars: hydroxyurea-induced phospho-Chk1 immunofluorescence imaging, higher = more signal.
Turning to `C=CCN(C(=O)C(c1cccs1)N(CCOCCO)C(=O)/C=C\C(=O)O)c1ccc(OC)cc1` (stereo not given), the z-score was -1.69 (inactive) and -0.75 (inactive). Regarding `C=CCN1C(=O)[C@]2(O[C@H](CCn3cc(CCO)nn3)[C@@H]([Si](C)(C)c3ccc(OC)cc3)[C@@H]2C)c2cc(N3C(=O)c4cccc5cccc3c45)ccc21`, the z-score is -1.98 (inactive) and -1.13 (inactive). As for `C=CCN(Cc1ccccc1)C(=O)C(c1cccs1)N(C(=O)/C=C\C(=O)O)c1ccc(CCO)cc1` (stereo not given), the z-score was 0.141 (inactive) and 0.581 (inactive). Consider `C=CCN(C(=O)C1N(CCOCCO)C(=O)C2C(C(=O)O)C3C=CC21O3)C(C)(C)C` (stereo not given), for which the z-score is -0.262 (inactive) and -0.147 (inactive).

With `C=CC[C@H](O)c1ccc(OCCO)cc1`, the z-score is -0.23 (inactive) and 0.182 (inactive). Take `C=CCN(CCCC)C(=O)C(c1cccs1)N(CCOCCO)C(=O)/C=C\C(=O)O` (stereo not given): the z-score is -0.36 (inactive) and 0.442 (inactive).

Take `C=CCN(CCCC)C(=O)C(c1cccs1)N(C(=O)/C=C\C(=O)O)c1ccc(CCO)cc1` (stereo not given): the z-score is 0.655 (inactive) and -0.177 (inactive). The figure for `C=CCN(Cc1ccccc1)C(=O)C1N(CCCCCCO)C(=O)C2C(C(=O)O)C3C=CC21O3` (stereo not given) is 0.909 (inactive) and 0.53 (inactive); for `C[N+](C)(C)CCCCCCNC(=O)[C@@H]1C[C@@H]2C(=O)N[C@@H](CCCC[N+](C)(C)C)C(=O)N2[C@@H]1c1ccc(O)cc1` it is 0.556 (inactive) and 0.31 (inactive); for `C=CCN(Cc1ccccc1)C(=O)C(c1cccs1)N(C(=O)/C=C\C(=O)O)c1c(Cl)cccc1CO` (stereo not given) it is -0.347 (inactive) and 0.628 (inactive).

`CC(C)OC(=O)C=C1C[C@@H](c2ccccc2)O[C@@H](c2ccccc2)O1`: the z-score is -0.502 (inactive) and -0.334 (inactive).

With `CCOC(=O)c1ccc(NC(=O)O[C@H]2[C@H](OC(=O)Nc3ccccc3)[C@@H](OC(=O)Nc3ccccc3)[C@@H](OC)O[C@@H]2CO)cc1`, the z-score was 0.416 (inactive) and -0.71 (inactive). As for `CC(C)OC(=O)C=C1C[C@@H](c2cccc(C(F)(F)F)c2)O[C@@H](c2cccc(C(F)(F)F)c2)O1`, the z-score is -0.394 (inactive) and -0.391 (inactive). `C=CCN(Cc1ccccc1)C(=O)C1N(c2ccc(CCO)cc2)C(=O)C2C(C(=O)O)C3C=CC21O3` (stereo not given): the z-score was 0.127 (inactive) and -0.193 (inactive). `C[N+](C)(C)CCCCNC(=O)[C@H]1C[C@H]2C(=O)N[C@@H](CCCC[N+](C)(C)C)C(=O)N2[C@H]1c1cccc(OCCO)c1`: the z-score was -0.885 (inactive) and -0.42 (inactive). In the case of `C=C[C@H](OC)[C@@H](O)c1ccc(O)c(F)c1`, the z-score was -0.0834 (inactive) and -0.834 (inactive). The figure for `C=C[C@@H](OC)[C@H](O)c1ccc(O)c(F)c1` is 0.591 (inactive) and -0.353 (inactive). Turning to `C=C[C@H](C)[C@@H](O)c1ccc(OCCO)cc1`, the z-score was 0.845 (inactive) and -1.4 (inactive). On to `C=CCN(CCCCC)C(=O)C(c1cccs1)N(CCOCCO)C(=O)/C=C\C(=O)O` (stereo not given), for which the z-score was -0.0506 (inactive) and -0.514 (inactive). For the compound `C=CCN(C(=O)C(c1cccs1)N(CCOCCO)C(=O)/C=C\C(=O)O)C(C)(C)C` (stereo not given), the z-score was 0.0502 (inactive) and -0.289 (inactive). Turning to `C=CCN(CCCCC)C(=O)C1N(CCCCCCO)C(=O)C2C(C(=O)O)C3C=CC21O3` (stereo not given), the z-score is 0.99 (inactive) and 1.26 (inactive). On to `C=CCN(CCCC)C(=O)C1N(c2ccc(CCO)cc2)C(=O)C2C(C(=O)O)C3C=CC21O3` (stereo not given), for which the z-score was 0.147 (inactive) and -0.608 (inactive).

Consider `C=CCN(CCCCC)C(=O)C(c1cccs1)N(C(=O)/C=C\C(=O)O)c1c(Cl)cccc1CO` (stereo not given), for which the z-score is 0.79 (inactive) and 0.313 (inactive).

Turning to `C=CC[C@@H](O)c1ccc(O)c(F)c1`, the z-score is -0.0057 (inactive) and -0.138 (inactive). For the compound `C=C[C@@H](C)[C@H](O)c1ccc(O)c2ccccc12`, the z-score is 0.311 (inactive) and 0.801 (inactive). As to `CC(C)[Si]1(C(C)C)OCc2cc(CCCc3cc4c(c(CCc5ccccc5)n3)[Si](C(C)C)(C(C)C)OC4)nc(CCc3ccccc3)c21`, the z-score is -0.72 (inactive) and 0.618 (inactive).

Turning to `C[N+](C)(C)CCCCNC(=O)[C@H]1C[C@H]2C(=O)N[C@@H](CCCC[N+](C)(C)C)C(=O)N2[C@H]1c1ccc(O)cc1`, the z-score was 0.487 (inactive) and -0.868 (inactive). On to `C=CCN(C(=O)C(c1cccs1)N(C(=O)/C=C\C(=O)O)c1ccc(CCO)cc1)c1ccc(OC)cc1` (stereo not given), for which the z-score is -0.157 (inactive) and 0.581 (inactive). Turning to `C[N+](C)(C)CCCCCCNC(=O)[C@H]1C[C@H]2C(=O)N[C@@H](CCCC[N+](C)(C)C)C(=O)N2[C@H]1c1cccc(OCCO)c1`, the z-score is 0.247 (inactive) and 0.199 (inactive).

In the case of `CCOC(=O)[C@@H]1CC2O[C@]23C[C@@H]1C(=O)N1CCC[C@@H]1[C@H]3O[Si](C)(C)C(C)(C)C` (stereo not given in full), the z-score was 0.271 (inactive) and 0.387 (inactive). In the case of `C[N+](C)(C)CCCCCCNC(=O)[C@H]1C[C@H]2C(=O)N[C@@H](CCCC[N+](C)(C)C)C(=O)N2[C@H]1c1ccc(O)cc1`, the z-score is -0.563 (inactive) and 0.0546 (inactive). The result for `C=CCN(CCCCC)C(=O)C1N(c2ccc(CCO)cc2)C(=O)C2C(C(=O)O)C3C=CC21O3` (stereo not given) reads -0.0956 (inactive) and 0.477 (inactive); that for `C=C[C@@H](C)[C@@H](O)c1ccc(O)c2ccccc12`, 0.789 (inactive) and 0.536 (inactive). For `C=CCN(CCCCC)C(=O)C(c1cccs1)N(C(=O)/C=C\C(=O)O)c1ccc(CCO)cc1` (stereo not given), the z-score is 0.51 (inactive) and 0.163 (inactive). Consider `C#CCN1C(/C=C/c2ccccc2)C(=O)OC[C@H]1c1ccccc1` (stereo not given in full), for which the z-score is -0.322 (inactive) and 0.0385 (inactive). On to `C[N+](C)(C)CCCCNC(=O)[C@@H]1C[C@@H]2C(=O)N[C@@H](CCCC[N+](C)(C)C)C(=O)N2[C@@H]1c1cccc(OCCO)c1`, for which the z-score is -0.123 (inactive) and -0.528 (inactive). In the case of `C=CCN(CCCCC)C(=O)C1N(c2c(Cl)cccc2CO)C(=O)C2C(C(=O)O)C3C=CC21O3` (stereo not given), the z-score is -0.672 (inactive) and 0.433 (inactive).

For `C=CCN(CCCC)C(=O)C(c1cccs1)N(C(=O)/C=C\C(=O)O)c1c(Cl)cccc1CO` (stereo not given), the z-score is 0.0771 (inactive) and -0.132 (inactive). Regarding `CC(C)[Si]1(C(C)C)OCc2cc(C3CC3)nc(CCc3ccccc3)c21`, the z-score was 0.0389 (inactive) and 0.993 (inactive). Regarding `C[C@@]1([C@@H](NC(=O)Cc2ccccc2)c2ccc(-c3ccccc3)cc2)C[C@H]1C1CCCCC1`, the z-score is 0.641 (inactive) and 0.338 (inactive) and 0.416 (inactive).
